Results published in ChEMBL document CHEMBL3988442, “University of Dundee, Small-Polar-MMV Screening Library” (2021).
Screen size: about 48,000 compounds; about 13,000 (27%) showed an effect of 50% or more. Some of the results follow.

system: Wolbachia pipientis; assay: Anti-Wolbachia Cell-Based Screen; assay type: functional; design: scale not given: in the data most compounds retested in dose-response had high values; settings: 5 µM

SMILES | Percent Effect [%]
CCc1[nH]c2ccc(CNc3cncc(C(=O)N(C)C)n3)cc2c1C | 5.05
O=C(NC[C@H]1C[C@@H]2CN(C(=O)c3ccco3)C[C@@H]2O1)c1ccsc1 | 124.8
CCNC(=O)[C@@H]1C[C@H](NC(=O)c2cncnc2C)CN1CCCSC | -8.18
Fc1ccc(CNc2ccccc2Cn2cncn2)cc1 | -15.58
CCc1cnc(N2CC[C@H]3[C@H]2CC(=O)N3c2cccnc2)nc1.O=C(O)C(F)(F)F.O=C(O)C(F)(F)F | -6.023
CN(C)C(=O)Cc1ccc(NC(=O)NC2CC2)cc1 | -3.674
CC(CN1CCOCC1)NC(=O)c1cccc2cn[nH]c12 (stereo unspecified) | 6.229
Cn1ccc(C(=O)NCc2ccccc2CN2CCCC2)cc1=O | 88.78
O=C1NCC[C@]12CN(Cc1ccoc1)C[C@H]2c1ccccc1 | -11.19
COCCN1CCC2(CC1)CC(COC)N(c1ncccn1)C2.O=C(O)C(F)(F)F.O=C(O)C(F)(F)F (stereo unspecified) | -10.3
CC(C)(C)c1noc(CCC(=O)N(CC2CCOC2)C2CC2)n1 (stereo unspecified) | 7.667
O=S(=O)(NCc1cccnc1OC1CCCC1)N1CCCCC1 | 6.628
CSCc1noc(Cn2ccc3ccccc3c2=O)n1 | 6.504
CCCNC(=O)C[C@@H]1CCN(C(=O)c2cccnc2)C[C@@H]1CC | -4.226
CC1CN(C)CCN1C(=O)c1cccn1Cc1ccncc1 (stereo unspecified) | 17.94
COc1ccc(F)c(-c2cc(NCCO)nc(N)n2)c1 | -1.904
CCn1nnc(NCc2cc(Cl)cc(Cl)c2OC)n1 | 112
O=C(O)C(F)(F)F.O=C(O)C(F)(F)F.c1ccc(CN2CCc3ncnc(-c4ccncc4)c3CC2)nc1 | -25.56
Cc1ncc(CNC(=O)Cc2ccsc2)c(C2CCCN2C)n1 (stereo unspecified) | 124.7
CC(C)N(CCS(C)(=O)=O)Cc1csc(-c2ccccc2F)n1 | -5.187
COc1ccccc1C1(CNc2ccnc(C(=O)N(C)C)c2)CC1 | 15.85
Cn1cc(Cl)cc1C(=O)N1CCC2(CCCN(CC3CC3)C2=O)C1 (stereo unspecified) | -20.81
CN(Cc1nncn1C)c1nccc(C2CCCC2)n1 | -0.6799
COc1ccc(CN2CCc3c(nc(-c4ccccn4)[nH]c3=O)C2)cc1 | 130.9

SMILES | Percent Effect [%]
Cc1nc(C(=O)NCc2ccccn2)cc(C2CCCN2)n1 (stereo unspecified) | 186.5
CN(Cc1ccccc1F)C(=O)CS(=O)(=O)Cc1ccc(Cl)c(Cl)c1 | 6.215
CCCc1cncnc1N1CCC(NCCc2nc(O)cc(O)n2)CC1 | 12.44
Cc1noc(C)c1CN(C)C(=O)NC1CCN(c2ncccn2)CC1 | -8.201
COc1ccc(CN(C(=O)C2CCOCC2)c2ccncc2)cc1 | -12.74
N#Cc1cc2n(n1)CCN(C(=O)CCc1c[nH]c3ccccc13)C2 | -21.25
CCNC(=O)[C@@H]1C[C@@H](N)CN1Cc1ccc(-c2ccccc2C#N)o1 | -0.5053
COc1ncccc1-c1cc(C(=O)NC2CC2)ccn1 | 1.183
Cc1ccccc1-c1cccc(CN2C[C@H]3C(=O)NC[C@@]3(C(=O)O)C2)c1 | 6.685
COC(=O)CCCC(=O)N(C)CC1Cc2ccccc2CN1C (stereo unspecified) | -6.642
Cc1nc(CN2CCC3(CCCN(Cc4cccnc4)C3)C2=O)cs1.O=C(O)C(F)(F)F.O=C(O)C(F)(F)F.O=C(O)C(F)(F)F (stereo unspecified) | 115.5
O=C(CCc1cccnc1)N1CCCCC1c1ccn2ccnc2n1 (stereo unspecified) | 103.4
c1cnnc(N2CCCC2CNCCc2cccs2)c1 (stereo unspecified) | 5.045
CCC(CNC(=O)Nc1cnn(CC)c1)N1CCCC1 (stereo unspecified) | -8.538
CN(C)c1cccc(C2CCN(c3ncccn3)CC2)n1 | 105.5
O=C(c1cc2c([nH]c1=O)CCC2)N1CCCCCC1c1ccncc1 (stereo unspecified) | 23.88
CC(=O)N1CCCN(C(=O)c2csc(-c3ccc(C)cc3C)n2)CC1 | -4.506
Cc1ncsc1C(=O)NCc1ccc(-c2n[nH]cc2C(=O)N(C)C)cc1 | 72.18
c1cc(-c2noc(-c3cc(C4CC4)[nH]n3)n2)cc(N2CCCCC2)n1 | -19.77
O=C1CN(S(=O)(=O)CC(F)(F)F)CC(O)CN1CCCc1ccccc1 (stereo unspecified) | 73.93
Cc1cc(C[S+]([O-])CC(=O)Nc2c(C)cccc2C)no1 (stereo unspecified) | 4.503
CC(C)C(=O)N1CCN(C(=O)CCc2nnc(-c3ccccc3)o2)CC1 | -5.371
Cn1cc(Br)cc(NC(=O)Cc2cccs2)c1=O | -8.828
COCc1cn(C2CCN(C(=O)Cc3ccsc3)CC2)nn1 | -0.9661

SMILES | Percent Effect [%]
O=C(C1CC=CC1)N1C[C@@H]2CN(Cc3ccsc3)CCO[C@@H]2C1.O=C(O)C(F)(F)F | 1.635
COc1c(CNC2(c3ccc(Cl)cc3)CCC2)c(C)nn1C | -12.89
CCn1cnnc1CNC(=O)N1CCC(C(=O)NC)CC1 | -5.598
CCOC(=O)[C@]12CCCN(Cc3nccs3)C[C@H]1CN(CCOC)C2.O=C(O)C(F)(F)F.O=C(O)C(F)(F)F | -1.05
N#Cc1cn(C2CC2)c(=O)n(Cc2noc(-c3cccs3)n2)c1=O | 11.53
CCOc1ccc(CC(=O)N2CCCC(n3nc(C)nc3C)C2)cc1 (stereo unspecified) | 81.54
Cc1cc(N2CCCC(c3nccnc3N(C)C)C2)ncn1 (stereo unspecified) | 90.88
COCCNS(=O)(=O)c1ccc(Cl)c(C(=O)N(C)Cc2ccsc2)c1 | 14.25
CC(C)(C)Nc1c(C2CCN(C(=O)C3CC3)CC2)nc2ccccn12 | 95.08
Cc1ccc(-c2n[nH]cc2CN(Cc2nccn2C)C(C)C)cc1C | -8.138
CN1CCCN(C(=O)c2ccnn2-c2ccc3ccccn23)CC1.O=C(O)C(F)(F)F | 83.85
COc1ccc(C(=O)O)c(OCC(=O)NC(C)c2ccc(F)cc2)c1 (stereo unspecified) | -5.25
CCS(=O)(=O)CCNC(=O)c1ccc(-c2ccc(C)cc2)cc1F | -13.74
Cn1ncnc1-c1ccnc(N2CCC(C(O)c3cccs3)CC2)n1 (stereo unspecified) | -11.63
COC(=O)C(c1ccccc1)N(C)C(=O)c1ccnc(C)n1 (stereo unspecified) | 100.7
Cc1cc(C)n(C2CCCN(C(=O)c3cccc4[nH]ncc34)C2)n1 (stereo unspecified) | 4.56
Cc1nnc([C@H]2C[C@H]3OCC[C@H]3N(S(=O)(=O)N(C)C)C2)o1 | -11.67
CSc1ccc(CN2CCC(CCC(=O)Nc3ccccc3)CC2)cc1 | 8.024
Cc1ccccc1NC(=O)c1cncc(C2CCNCC2)n1.Cl | 126.6
CCN(Cc1ccc(OC)c(F)c1)Cc1nc2c(cnn2C)c(=O)[nH]1 | 142.5
O=C(N1CCOCC1)[C@@]12CCO[C@@H]1CCN(Cc1ccccc1F)C2.O=C(O)C(F)(F)F | 14.16
Cc1cccnc1CN1CCN(CC(=O)N(C)C)[C@@H]2CS(=O)(=O)C[C@@H]21 | 1.676
Cc1cccc(C(=O)NC(CN2CCCC2=O)c2ccccc2)n1 (stereo unspecified) | -6.295
